Laboratory results taken from PubChem BioAssay (NCATS).
A number with no mark means an inactive call. Calls follow the shape of the dose curve; as a rule, active = well fitted curve in the direction sought with a large enough effect; inconclusive = small, poorly fitted or top-dose-only effect, or another doubt; inactive = no such curve, though single readings can be large or run the other way.

Experiment: Cellular Toxicity (caspase-3) MRC-5 (AID 659);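 also: cells exposed to compound for 16 h at 37 °C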
Details: MRC-5 cells, luminescence, normalized: DMSO 0%, 10 µM staurosporine 100%; series mostly up to 91.7 µM; caspase-3 activation: at the top concentration
Excerpt: NIH Chemical Genomics Center [NCGC]
NIH Molecular Libraries Screening Centers Network [MLSCN]
National Institutes of Environmental Health Sciences [NIEHS]
National Toxicology Program [NTP]
We have developed a 1536-well cell-based assay for quantitative high throughput screening (qHTS) against a number of cell lines to determine in vitro caspase 3/7 activity of small molecules. This particular assay uses the MRC-5 cell line which is derived from human normal lung fibroblasts.
NCGC Assay Protocol Summary:
The Caspase-Glo 3/7 assay (Promega) is a homogeneous method to measure caspase-3 and caspase-7 activities in cultured cells. The quantitation of caspase 3/7 activity is based on the cleavage of a peptide-aminoluciferin substrate. After caspase cleaves the substrate the free aminoluciferin is liberated and serves as the substrate of luciferase, which generates the light. The luminescent signal is proportional to amount of caspase 3/7 activity present.
Using the Caspase-Glo 3/7 assay, the amount of caspase 3/7 activity was measured in the MRC-5 line with complete culture medium following compound treatment for 16 hours. The assay was performed in opaque white 1536-well plates. In the screen, tamoxifen and staurosporine were used as positive controls. Library compounds were measured for their ability to cause the activation of caspase 3/7 in the cell line, as reflected by an increase in luminescence signal, in a concentration-dependent manner. Data were normalized to the controls for basal activity (DMSO only) and 100% stimulation (10 uM staurosporine). AC50 values were determined from concentration-response data modeled with the standard Hill equation.
qHTS protocol for caspase 3/7 assay in MRC-5 cells
[Step] [Parameter] [Value] [Description]
1. Reagent; 5 uL; 1500 MRC-5 cells/well
2. Time; 5 hr; 37 °C incubation
4. Controls; 23 nL; Tamoxifen 0.23 uM to 100 uM & staurosporine 1.4 pM to 100 uM
5. Time; 16 hr; 37 °C incubation
6. Reagent; 5 uL; Caspase-Glo 3/7 reagent
7. Time; 1 hr; Room Temperature
8. Detection; Luminescence; Viewlux plate reader
Keywords: caspase 3/7, apoptosis, MRC-5 cell line, luminescence, NTPHTS, NTPHTS_NCGC, NIEHS, EPA, DSSTox, MLSMR, MLSCN, NIH Roadmap, qHTS, NCGC

SMILES	caspase-3 activation [%]
Oc1cc(Cl)c(Cl)c(Cl)c1	1.04
O=S(=O)(O)F	-1.34
Clc1cccc2ccccc12	2.36
OCCBr	0.612
CN(C)c1ccc(N=Nc2ccccc2)cc1	-6.18
Cc1ccc(N=C=O)cc1N=C=O	0.303
ClCC(Cl)CCl	0.728
Nc1ccc(Cl)c(Cl)c1	0.466
CCCCOC(=O)c1ccccc1N	-1.15
Nc1ccc([N+](=O)[O-])cc1N	-1.78
O=[N+]([O-])c1cccc(O)c1	1.06
[C-]1=CC=CC1.[C-]1=CC=CC1.[Cl-].[Cl-].[Ti+4]	-1.98
NC1CCC(CC2CCC(N)CC2)CC1 (stereo not given)	-0.429
Clc1cc(Cl)c(Cl)c(Cl)c1	-1.16
O=[N+]([O-])/C=C/c1ccccc1	3.8
Clc1ccc(C(Cl)(Cl)Cl)c(Cl)c1	1.6
ClCc1ccccn1	0.958
Nc1ccc(-c2ccccc2)cc1	-0.268
Clc1ccc(C(c2ccccc2Cl)C(Cl)(Cl)Cl)cc1 (stereo not given)	2.05
C=CC(=O)OCC(CC)CCCC (stereo not given)	0.555

SMILES	caspase-3 activation [%]
S=C1NCCN1	0.375
CC(C)CON=O	0.718
N#CC(Cl)(Cl)Cl	0.816
CCC[N+](=O)[O-]	1.16
C=CCBr	-1.49
ClC(Cl)(Cl)C(Cl)(Cl)Cl	-0.869
Cl/C=C\Cl	1.74
O=[N+]([O-])c1ccc(O)c([N+](=O)[O-])c1	-1.05
CC(C)(COCC1CO1)COCC1CO1 (stereo not given)	7.83
N#CCc1ccccc1	2.52
CCN(N=O)C(N)=O	-1.07
Oc1cc(Cl)c(Cl)c(Cl)c1Cl	-0.347
Cc1cc(-c2cc(C)c(N)c(C)c2)cc(C)c1N	1.06
BrCC(Br)(Br)Br	23.1
O=[N+]([O-])c1ccc(Cl)c(Cl)c1Cl	-2.71
CC(C)OS(C)(=O)=O	0.533
COC(=O)Nc1nc2ccccc2[nH]1	-1.44
ClC=CCl	-0.298
COC(C)(C)C	-1.94
ClCC(Br)CBr (stereo not given)	0.132
